Consider 13 compounds from PubChem BioAssay (NCATS).

Records with an inconclusive call do not appear. Active and inactive are the calls of the source. Calls come from the whole dose curve; as a rule, active = well fitted curve in the direction sought with a large enough effect; inconclusive = small, poorly fitted or top-dose-only effect, or another doubt; inactive = no such curve, though single readings can be large; an effect the other way counts as inactive or inconclusive.

Test [1] in a line: Quantitative High-Throughput drug screen in 47 multiple myeloma cell lines against the NCATS MIPE library collection: ARD_JJKsccE7 cell viability assay (AID 1918929; note: potency is the fitted concentration of half-maximal effect). The gist of the method: (§1)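 qHTS of the MIPE 4.0 collection: 500 myeloma cells/well, 48 h drug exposure at 37C in 5% CO2, then CellTiter-Glo for 5 min at room temperature before luminescence reading.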
A short description of test [2]: Quantitative High-Throughput drug screen in 47 multiple myeloma cell lines against the NCATS MIPE library collection: Karpas620_DSMZ cell viability assay (AID 1918959). Note: nearly all actives have a fitted effect of over 30% in size. Note: potency is the fitted concentration of half-maximal effect. The gist of the method:
(§2)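 Myeloma cells (500 per well) were exposed to MIPE 4.0 compounds by pin transfer and incubated 48 hours at 37C, 5% CO2. Viability was read as ATP by CellTiter-Glo luminescence, normalised to DMSO (100%) and media-only (0%) wells.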

Test [3] is described as follows: Quantitative High-Throughput drug screen in 47 multiple myeloma cell lines against the NCATS MIPE library collection: KMM1_JCRB cell viability assay (AID 1918960). Note: nearly all actives have a fitted effect of over 30% in size. Note: potency is the fitted concentration of half-maximal effect. The gist of the method: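 Cell viability inhibition in this qHTS is measured via ATP content (CellTiter-Glo) after 48 h drug exposure at 37 °C. Wells hold 500 cells; DMSO-treated wells define 100% and medium-only wells 0%.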

Test [4] is described as follows: Quantitative High-Throughput drug screen in 47 multiple myeloma cell lines against the NCATS MIPE library collection: KHM11_PLB cell viability assay (AID 1918962). Note: nearly all actives have a fitted effect of over 35% in size. Note: potency is the fitted concentration of half-maximal effect. The gist of the method:
as §2

Test [5] is described as follows: Quantitative High-Throughput drug screen in 47 multiple myeloma cell lines against the NCATS MIPE library collection: JIM3_ECACC cell viability assay (AID 1918963; note: nearly all actives have a fitted effect of over 35% in size; note: potency is the fitted concentration of half-maximal effect). A digest of the protocol: as §2
The nature of test [6]: Quantitative High-Throughput drug screen in 47 multiple myeloma cell lines against the NCATS MIPE library collection: KMS12BM_JCRB cell viability assay (AID 1918971). Note: nearly all actives have a fitted effect of over 35% in size. Note: potency is the fitted concentration of half-maximal effect. The gist of the method: (§3)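 Luminescent ATP measurement with CellTiter-Glo gives viability, scaled between DMSO-only wells (100%) and media-only wells (0%). Cells, 500 per well, faced library compounds for 48 hours at 37C.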

Test [7] can be described thus: Quantitative High-Throughput drug screen in 47 multiple myeloma cell lines against the NCATS MIPE library collection: KMS26_JCRB cell viability assay (AID 1918975). Note: nearly all actives have a fitted effect of over 45% in size. Note: potency is the fitted concentration of half-maximal effect. The gist of the method: as §3
Test [8] can be described thus: Quantitative High-Throughput drug screen in 47 multiple myeloma cell lines against the NCATS MIPE library collection: INA6_PLB cell viability assay (AID 1918965; note: nearly all actives have a fitted effect of over 55% in size; note: potency is the fitted concentration of half-maximal effect). A digest of the protocol:
(§4)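 CellTiter-Glo ATP luminescence gave viability after 48 h compound treatment at 37C of 500 multiple myeloma cells per well. Normalisation used DMSO-only wells as 100% and media-only wells as 0% viability; primary qHTS of approved and investigational drugs.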

Test [9] can be described thus: Quantitative High-Throughput drug screen in 47 multiple myeloma cell lines against the NCATS MIPE library collection: JJN3_DSMZ cell viability assay (AID 1918966; note: nearly all actives have a fitted effect of over 50% in size; note: potency is the fitted concentration of half-maximal effect). A digest of the protocol:
as §1

A short description of test [10]: Quantitative High-Throughput drug screen in 47 multiple myeloma cell lines against the NCATS MIPE library collection: H1112_PLB cell viability assay (AID 1918967; note: nearly all actives have a fitted effect of over 30% in size; note: potency is the fitted concentration of half-maximal effect). The gist of the method:
as §1

Test [11] in a line: Quantitative High-Throughput drug screen in 47 multiple myeloma cell lines against the NCATS MIPE library collection: KMS27_JCRB cell viability assay (AID 1918970). Note: nearly all actives have a fitted effect of over 30% in size. Note: potency is the fitted concentration of half-maximal effect. A digest of the protocol: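 KMS27_JCRB myeloma cells, 500 per well, exposed 48 h at 37 C, 5% CO2 to MIPE 4.0 compounds. Viability from ATP by CellTiter-Glo luminescence, normalized to DMSO (100%) and medium-only (0%) wells.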

The nature of test [12]: Quantitative High-Throughput drug screen in 47 multiple myeloma cell lines against the NCATS MIPE library collection: KMS12PE_JCRB cell viability assay (AID 1918972). Note: nearly all actives have a fitted effect of over 30% in size. Note: potency is the fitted concentration of half-maximal effect. The gist of the method: as §4
The nature of test [13]: Quantitative High-Throughput drug screen in 47 multiple myeloma cell lines against the NCATS MIPE library collection: KMS21BM_JCRB cell viability assay (AID 1918974). Conditions: ATP luminescence, 48 h; viability: at 45.8 µM (top of the series) unless noted. The gist of the method:
as §1

Test [14] can be described thus: Quantitative High-Throughput drug screen in 47 multiple myeloma cell lines against the NCATS MIPE library collection: NCIH929_DSMZ cell viability assay (AID 1918978). Note: nearly all actives have a fitted effect of over 35% in size. Note: potency is the fitted concentration of half-maximal effect. A digest of the protocol:
(§5)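 ATP-based CellTiter-Glo luminescence after 48 h drug exposure (37 °C, 5% CO2) of 500 myeloma cells per well. DMSO-only wells set 100% viability, media-only wells 0%; MIPE 4.0 library added by pin tool.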

A short description of test [15]: Quantitative High-Throughput drug screen in 47 multiple myeloma cell lines against the NCATS MIPE library collection: Karpas25_ECACC cell viability assay (AID 1918968; note: nearly all actives have a fitted effect of over 35% in size; note: potency is the fitted concentration of half-maximal effect). The gist of the method:
as §1

A short description of test [16]: Quantitative High-Throughput drug screen in 47 multiple myeloma cell lines against the NCATS MIPE library collection: MOLP8_DSMZ cell viability assay (AID 1918977). Note: nearly all actives have a fitted effect of over 45% in size. Note: potency is the fitted concentration of half-maximal effect. A digest of the protocol: as §5
Test [17] is described as follows: Quantitative High-Throughput drug screen in 47 multiple myeloma cell lines against the NCATS MIPE library collection: JIM1_ECACC cell viability assay (AID 1918964; note: potency is the fitted concentration of half-maximal effect). A digest of the protocol:
as §1

Test [18] in a line: Quantitative High-Throughput drug screen in 47 multiple myeloma cell lines against the NCATS MIPE library collection: KMS20_JCRB cell viability assay (AID 1918973). Note: nearly all actives have a fitted effect of over 45% in size. Note: potency is the fitted concentration of half-maximal effect. The gist of the method: as §1
The nature of test [19]: Quantitative High-Throughput drug screen in 47 multiple myeloma cell lines against the NCATS MIPE library collection: MMM1_PLB cell viability assay (AID 1918976). A digest of the protocol: as §5

For `CC(C)OC(=O)C(C)(C)Oc1ccc(C(=O)c2ccc(Cl)cc2)cc1`, the Potency result in [1], in test [2], in [3] and in test [5] was “inactive” throughout. In addition, the Potency in test [4] is 26.4 µM (active); in test [6], 13.2 µM (active); in test [7], 11.8 µM (active).

As for `O=C(Nc1c(Cl)cncc1Cl)c1ccc(OC(F)F)c(OCC2CC2)c1`, the Potency entry in test [1], in test [2], in [3], in test [5], in test [9] and in test [10] was “inactive” in each case. The Potency result in test [11], in test [12], in test [13] and in test [7] was “inactive” throughout. For the same compound, the Potency in [8] is 37.2 µM (active); in test [14] it was 23.5 µM (active).

As for `O=C(O)c1ccccc1C(=O)Nc1ccc(-c2ccccc2)cc1`, the Potency result in test [1], in [2], in test [3], in test [4], in test [5] and in test [8] was “inactive” in each case. Moreover, the Potency result in [10], in test [15], in [11], in test [12], in test [16] and in test [14] was “inactive” each time.

`CC(C(=O)O)c1ccc(-c2ccccc2)c(F)c1` (stereo not drawn): the Potency entry in [1], in [2], in test [3], in test [17], in test [12] and in test [16] was “inactive” throughout. The Potency in test [8] is 18.7 µM (active); in test [10], 18.7 µM (active); in test [15] it was 20.9 µM (active); in test [18], 4.69 µM (active); in [19], 1.87 µM (active); in test [14], 16.6 µM (active).

As for `CC=CC(=O)N(CC)c1ccccc1C`, the Potency result in test [1], in [2], in test [3], in test [4], in [5] and in [17] was “inactive” throughout. Moreover, the Potency result in [8], in test [10], in test [15], in [11], in test [12] and in test [18] was “inactive” in each case. In addition, the Potency in test [19] is 3.72 µM (active); in [16], 41.8 nM (active).

Take `Nc1ncnc2ccccc12`: the Potency entry in test [1], in test [2], in test [3], in test [5], in [17] and in test [8] was “inactive” each time. Moreover, the Potency entry in test [9], in test [11] and in test [16] was “inactive” each time. Besides, the Potency in test [14] was 26.4 µM (active).

For the compound `C[C@H]1[C@H](NC(=O)C(=NOC(C)(C)C(=O)O)c2csc(N)n2)C(=O)N1S(=O)(=O)O`, the Potency entry in test [1], in test [2], in test [3], in test [4], in test [10] and in test [11] was “inactive” each time. For the same compound, the Potency entry in test [12], in [7], in test [16] and in [14] was “inactive” throughout. For the same compound, the Potency in test [6] is 1.48 µM (active); in test [18] it was 16.6 µM (active).

Regarding `C=C1C(=O)[C@@]23C(CC[C@@H]1[C@H]2O)[C@@]12CO[C@]3(O)[C@@H](O)[C@@H]1C(C)(C)CC[C@@H]2O` (stereo partly drawn), the Potency is 1.48 µM (active) in test [1]; 0.935 µM (active) in test [2]; 2.35 µM (active) in [3]; 5.26 µM (active) in test [4]; 1.05 µM (active) in test [17]; 1.18 µM (active) in test [8]. Also, the Potency in [9] is 2.09 µM (active); in test [10] it was 18.7 µM (active); in [15], 2.35 µM (active); in [11], 1.87 µM (active); in test [6], 9.35 µM (active); in [12], 2.09 µM (active). Moreover, the Potency is 2.35 µM (active) in test [18]; 2.64 µM (active) in [7]; 13.2 µM (active) in test [19]; 2350 nM (active) in test [16]; 1.32 µM (active) in [14].

Regarding `CNC1CCC(N(Cc2cccc(-c3ccncc3)c2)C(=O)c2sc3c(F)ccc(F)c3c2Cl)CC1` (stereo not drawn), the Potency is 29.6 µM (active) in test [1]; 16.6 µM (active) in test [2]; 18.7 µM (active) in test [3]; 0.469 µM (active) in test [4]; 16.6 µM (active) in test [5]; 14.8 µM (active) in [17]. For the same compound, the Potency in test [8] is 8.33 µM (active); in test [10] it was 18.7 µM (active); in test [15] it was 11.8 µM (active); in [11] it was 18.7 µM (active); in [12], 10.5 µM (active); in test [18] it was 1.48 µM (active). For the same compound, the Potency is 16.6 µM (active) in test [7], 26.4 µM (active) in test [19] and 4.69 µM (active) in test [14].

Take `CC(C)(C)COc1ccc(-n2cc(C(=O)O)cn2)cc1C#N`: the Potency result in test [1], in test [2], in test [3], in test [4], in test [5] and in test [8] was “inactive” in each case. In addition, the Potency result in test [9], in [10], in test [11], in test [6], in test [12] and in test [7] was “inactive” throughout. Besides, the Potency entry in test [16] is “inactive”.

Take `O=C(OCC#CCSc1nnc(-c2cccc3ccccc23)o1)c1cc2ccccc2s1`: the Potency result in test [1], in [2], in [3], in test [4], in test [5] and in [17] was “inactive” each time. Moreover, the Potency entry in test [8], in [10], in [15], in test [11], in [12] and in [7] was “inactive” in each case. In addition, the Potency entry in test [14] was “inactive”.

As to `N#C[C@H]1C[C@H]2C[C@@H]2N1C(=O)[C@@H](N)C12CC3CC(CC(O)(C3)C1)C2`, the Potency result in test [1], in [2], in test [3], in [4], in test [5] and in [17] was “inactive” in each case. Moreover, the Potency result in [11] and in test [12] was “inactive” each time.

Regarding `C[C@]12CC[C@@H]3c4ccc(O)cc4C[C@@H](CCCCCCCCCS(=O)CCCC(F)(F)C(F)(F)F)[C@H]3[C@H]1CC[C@H]2O` (stereo partly drawn), the Potency entry in test [1], in test [2], in test [3], in test [4], in test [17] and in [8] was “inactive” in each case. The Potency result in test [10], in test [15], in test [11], in test [7] and in test [16] was “inactive” each time. For the same compound, the Potency is 7.43 µM (active) in test [12] and 0.0187 µM (active) in [14].
